59 molecules from PubChem BioAssay AID2751 (The Scripps Research Institute Molecular Screening Center, 2010) can be followed below.

Hit rate of the full screen: of about 320,000 compounds, about 2,200 (0.69%) were called active. Rule as the data show it: active = inhibition above about 43%; inactive = the rest. The full list was thinned out, with actives kept by preference.

The target of this assay is Prolyl endopeptidase-like (Homo sapiens) (UniProt Q4J6C6). Put plainly: PREPL enzyme inhibitors, primary screen, biochemical, fluorescence polarization (AID 2751).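 Also: 0% = enzyme with DMSO and 100% = wells lacking enzyme.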 To be noted: recombinant PREPL, fluorescence polarization activity-based probe; at 5.96 µM; hits give high values. On the technique in general: In fluorescence polarisation assays a small probe gives low polarisation when free and higher when bound to something large.
Chain of Prolyl endopeptidase-like (Homo sapiens) (Q4J6C6 whole entry, looked up): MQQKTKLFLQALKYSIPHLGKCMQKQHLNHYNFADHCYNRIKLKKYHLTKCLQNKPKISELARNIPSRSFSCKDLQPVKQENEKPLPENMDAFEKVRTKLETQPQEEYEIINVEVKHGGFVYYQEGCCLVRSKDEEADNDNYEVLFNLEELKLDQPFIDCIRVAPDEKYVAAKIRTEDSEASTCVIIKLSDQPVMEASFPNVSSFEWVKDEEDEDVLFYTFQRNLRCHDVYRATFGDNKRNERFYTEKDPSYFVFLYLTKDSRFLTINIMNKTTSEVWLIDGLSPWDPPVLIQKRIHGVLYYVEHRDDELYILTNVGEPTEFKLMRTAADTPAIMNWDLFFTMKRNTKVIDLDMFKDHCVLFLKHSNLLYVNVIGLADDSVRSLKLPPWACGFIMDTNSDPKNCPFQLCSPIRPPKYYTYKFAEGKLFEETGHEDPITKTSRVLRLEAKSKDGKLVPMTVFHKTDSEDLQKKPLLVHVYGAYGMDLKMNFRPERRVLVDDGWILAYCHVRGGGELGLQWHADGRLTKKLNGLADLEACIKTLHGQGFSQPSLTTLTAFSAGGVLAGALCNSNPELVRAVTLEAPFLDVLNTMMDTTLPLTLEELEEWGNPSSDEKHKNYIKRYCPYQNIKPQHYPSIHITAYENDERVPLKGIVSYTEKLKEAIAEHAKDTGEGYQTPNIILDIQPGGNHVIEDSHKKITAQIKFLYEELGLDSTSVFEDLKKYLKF
The inhibition is the change of the read-out against control, counted positive when it falls. In the case of `CCOC(=O)N1CCN(S(=O)(=O)c2ccc(-n3cnnn3)cc2)CC1`, the inhibition is -0.87% (inactive).
Then `O=C(Nc1ccc(Cl)cc1)N1CCc2[nH]c3ccccc3c2C1`, with 14.6% (inactive); and `Cc1cccc(N2CCN(C(C)C(=O)N3CCc4ccccc43)CC2)c1C` (centres undefined), with 18.7% (inactive).
For `O=C(CN(C(=O)c1csnn1)c1ccc(Br)cc1)NC1CCCC1` the value was 5.56% (inactive); for `Cc1ccc(S(=O)(=O)c2nc(-c3cccs3)oc2NCc2cccnc2)cc1`, 8.75% (inactive).
For `COc1ccc2cc1Oc1ccc(cc1)C[C@H]1c3cc(c(OC)cc3CCN1C)Oc1c(O)c(OC)cc3c1[C@H](C2)N(C)CC3` the value was 59% (active).
As for `Oc1c(CN2CCN(c3ccc(F)cc3)CC2)cc(Cl)c2cccnc12`, the inhibition is 53.5% (active).
Consider `CCC(=O)Nc1ccc(C(=O)N2CCN(C(=O)c3ccco3)CC2)cc1`, for which the inhibition was -4% (inactive).
For `CC[C@H]1CN2CCc3cc(OC)c(OC)cc3[C@@H]2C[C@@H]1C[C@H]1NCCc2cc(OC)c(OC)cc21` the value was 17.4% (inactive); for `CC(CNc1ccc([N+](=O)[O-])cc1)NC(=O)c1ccccc1Br` (centres undefined), 4.76% (inactive); for `O=C(C1Cc2ccccc2CN1C(=O)c1ccco1)N1CCN(c2ccccc2)CC1` (centres undefined), 12.9% (inactive).
For `CCC(CO)Oc1cc(NC(=O)c2ccc(Cl)cc2)c2ncn(C(C)C)c2c1` (centres undefined) the value was 13% (inactive); for `Oc1ccccc1-c1cc(-c2ccc(Cl)cc2)n[nH]1`, -35.8% (inactive); for `COCCN(CCOC)c1nc(N)c2c(N)nc3c(c2c1C#N)CC(=O)N3Cc1ccc(Cl)cc1`, 47.7% (active).
For `Clc1cccc(CN2COc3c(cc(Cl)c4cccnc34)C2)c1` the value was 2.86% (inactive); for `COc1ccccc1-c1n[nH]c2c1[C@H](C)CC[C@H]2C(C)C`, -22.4% (inactive); for `O=C(NCc1cccnc1)c1ccc(CS(=O)(=O)c2ccc(Br)cc2)o1`, -17% (inactive).
Turning to `CN(C(=O)CC1C(=O)NCCN1Cc1ccc2ccccc2c1)C1CCOCC1` (centres undefined), the inhibition is 15.8% (inactive).
Turning to `O=C(NNc1c2ccccc2nc2ccccc12)c1cc2ccccc2cc1O`, the inhibition is 68.7% (active).
Take `CCn1c(=S)sc2c(=O)n(CC(=O)Nc3ccc(OC)cc3)c(C)nc21`: the inhibition was 7.88% (inactive).
For `CN(CCc1ccccn1)C1CCCN(S(=O)(=O)c2ccccc2Cl)C1` (centres undefined) the value was -0.19% (inactive); for `O=C(c1cc2cc(F)ccc2[nH]1)N1CCN(c2ccc(F)cc2)CC1`, 18.5% (inactive); for `O=C(CCN1C(=O)COc2ccccc21)NCCCN1CCN(c2ccc(F)cc2)CC1`, 35.5% (inactive).
Then `C=CCNC(=O)c1sc(SC)cc1-c1ccc(Cl)cc1`, with 1.62% (inactive); and `COc1ccc(Cl)cc1NC(=O)CN1CCN(C(=O)N2CCOCC2)CC1`, with -6.54% (inactive); and `CN=C1SC(CC(=O)Nc2ccc(C(=O)O)cc2)C(=O)N1C` (centres undefined), with 1.69% (inactive).
On to `CCn1nc(C)cc1C(=O)N1CCCC(C(=O)c2cccc(OC)c2)C1` (centres undefined), for which the inhibition was -1.89% (inactive).
Then `Cc1ccc(Nc2nc(Cl)c(C=O)s2)cc1`, with -3.94% (inactive); and `Nc1ccc(C(=O)Nc2ccccc2N)cc1`, with -1.77% (inactive).
For `CC(Oc1ccc(F)cc1)C(=O)Nc1ccccc1C(=O)NC1CC1` (centres undefined) the value was -10.5% (inactive); for `Cc1nc([N+](=O)[O-])nn1C12CC3CC(CC(Br)(C3)C1)C2`, 45.5% (active); for `CCN(CC)CC(=O)Nc1sc2c(c1C(=O)c1ccccc1C)CCC2`, 5.23% (inactive).
On to `N#C/C(=C/c1ccc(N2CCCCC2)o1)C(=O)NCCc1c[nH]c2ccccc12`, for which the inhibition was 80.7% (active).
Then `Cc1ccc(/C=N/NC(=O)c2cc3ccccc3cc2O)o1`, with 13.4% (inactive).
For `CCOc1ccccc1C1CC(c2ccc(Cl)cc2)Nc2nc(N)nn21` (centres undefined) the value was 24.3% (inactive); for `CCN(CC(=O)Nc1c(F)cccc1F)C(=O)c1cnc(C)cn1`, 3.72% (inactive).
For `O=C(c1cc(C(=O)N2CCN(c3ccc(F)cc3)CC2)cc([N+](=O)[O-])c1)N1CCN(c2ccc(F)cc2)CC1` the value was 43.4% (active); for `CCCC[C@@H]1CN=C(N)N1CCc1cccc(F)c1`, -6.23% (inactive).
Turning to `CC1CCN(C2=NC(=O)/C(=C/c3ccc(O)cc3)S2)CC1`, the inhibition was 12.1% (inactive).
For `C=Cn1cc[n+](CC(=O)c2ccc(OC)c(OC)c2)c1` the value was 19.9% (inactive); for `CC(C)CCNc1nc(N2CCCC2)c2c(c1C#N)CCN(C)C2`, 55.6% (active).
Then `CCc1nc(NCCO)c(C#N)c2c1CCCC2`, with 7.84% (inactive); and `CCC(=O)N1CCN(c2ccccc2NC(=O)COc2cccc(C)c2C)CC1`, with 12.6% (inactive).
Then `CC(C)n1c(CN2CCN(Cc3ccccc3)CC2)nc2ccccc21`, with -13.9% (inactive).
`C=CCN1C(=O)C(Cc2ccc(OCC)cc2)SC1=Nc1ccc(C(=O)O)cc1` (centres undefined): the inhibition was -7.27% (inactive).
For `CCC(CO)Oc1cc(NC(=O)c2cccc(F)c2)c2ncn(C(C)C)c2c1` (centres undefined) the value was 3.94% (inactive).
In the case of `CC1=CC(C)(C)NC(=S)N1c1ccccc1`, the inhibition is 0.44% (inactive).
For the molecule `C[C@H](NC(=O)c1ccccc1)C(=O)OCC(=O)c1c[nH]c2ccccc12`, the inhibition is -2.69% (inactive).
On to `CCN1C(=O)c2cccc3c(S(=O)(=O)Nc4ccccc4O)ccc1c23`, for which the inhibition was 4.31% (inactive).
Turning to `CCN1C(=O)/C(=C\N2CCN(c3cccc(Cl)c3)CC2)SC1=S`, the inhibition is 23.1% (inactive).
Then `Cc1ccc(Nc2ccccc2N)cc1`, with 47.5% (active); and `O=C(c1ccc(F)cc1)N1CCC(C(=O)N2CCN(S(=O)(=O)c3ccccc3Br)CC2)CC1`, with 5.69% (inactive).
For `Nc1ccc(-c2nnc(-c3ccccc3)o2)cc1` the value was 2.86% (inactive).
Then `CN1C(=O)c2cccc3c(N)ccc(c23)C1=O`, with 14.4% (inactive).
Consider `C#CCOCCOCCOCCNc1nc(N2CCN(C(=O)CCCCCCCCCCNC(=O)Cn3cc(CCCCCN)nn3)CC2)nc(N2CCN(C(=O)CCCCCCCCCCNC(=O)[C@H](CO)n3cc(CCCSC)nn3)CC2)n1`, for which the inhibition was 75.8% (active).
Then `O=S(=O)(c1ccccc1)N1CN(Cc2ccc(F)cc2)c2nc3ccccc3nc21`, with -7.37% (inactive); and `COc1cccc(NC(=O)CN2CCN(CC(=O)Nc3ccccc3Cl)CC2)c1`, with -3.67% (inactive).
Then `O=C(Nc1ccc2c(c1)OCCO2)C1CCCC1`, with 0.16% (inactive); and `COc1ccc(CNc2ncnc3ccccc23)cc1`, with -16.5% (inactive).
